YB-1 expression = inhibitors of YB-1 gene expression, primary screen, cell-based, fluorescence | 0.37% of 30,000 active | delta delta Cp (YB-1 minus CDIP) (no concentration beside the values) | U2OS, qRT-PCR YB-1 vs CDIP delta delta Cp, 16 h; stronger effect = higher value; zero = DMSO, each unit about twofold | AID 434959, 2010;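 active = delta delta Cp rounded down to an integer at or above 3, about 3 SD of DMSO wells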;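 note: higher means less YB-1 transcript or more CDIP transcript relative to DMSO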
ROS inducer = ROS inducers in U2OS cancer cells, primary screen, cell-based, H2DCF-DA fluorescence; U2OS ROS induction; ROS induction (% of piperlongumine), % at 10 µM; 2% of 46,000 active; in the data active = ROS induction above about 79%, passing the limit was not always enough; inconclusive = no clear call, values can overlap the other calls;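 note: 0% = DMSO vehicle median and 100% = reference compound median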
MITF inh = inhibitors of MITF, primary screen, MITF inhibitor project, cell-based, luminescence; AID 2240, 2010; inhibition, % (no concentration beside the values); TRPM1 promoter luciferase, 24 h; 0.28% of 37,000 active; in the data active = inhibition above about 85%; inconclusive = no clear call, values can overlap the other calls; inactive = below about 68%;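 note: human melanocyte line stably carrying TRPM1 promoter luciferase reporter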
BJeLR viab HTS = BJeLR cell viability loss, primary screen, luminescence, CellTiterGlo ATP | 0.64% of 30,000 active | AID 2275, 2010 | BJeLR fibroblasts viability, 48 h; HRASV12, hTERT and SV40 LT/ST transformed | viability loss activity score, % (test concentration not listed); in the data active = viability loss activity score above about 50%; inconclusive = no clear call, values can overlap the other calls; inactive = below about 35%;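 note: higher score means fewer live cells and less ATP luminescence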
The depositor's hits bear a star; ? = inconclusive; nt = not tested or not shown. Only some compounds are listed: those with a hit (about 2.5% of all), similar ones and a draw of the others.

SMILES	YB-1 expression	ROS inducer	MITF inh	BJeLR viab HTS
C[C@@H]1CN([C@@H](C)CO)C(=O)c2cccc(NS(=O)(=O)c3ccc(F)cc3)c2O[C@@H]1CN(C)Cc1ccc(-c2ccccc2)cc1	0.52	64	-2	2
O=C(c1cccc2ccccc12)N(C1CCCC1)C1CCCC1	nt	10	nt	-4
Cc1ccc(-c2cc(C(F)(F)F)n3ncc(C(=O)NCc4ccco4)c3n2)cc1	nt	96*	-15	nt
O=C(NC1CCS(=O)(=O)C1)c1c(Cl)cccc1Cl (stereo not drawn)	nt	-9	nt	-2
C[C@@H]1CN([C@H](C)CO)C(=O)c2cc(NC(=O)Cc3cn(C)c4ccccc34)ccc2O[C@H]1CN(C)Cc1ccc2c(c1)OCO2	-0.54	16	12	1
C[C@H]1CN([C@@H](C)CO)C(=O)Cc2cc(NC(=O)NC3CCCCC3)ccc2O[C@H]1CN(C)S(=O)(=O)c1ccc(Cl)cc1	-0.089	130*	45	nt
COc1ccc(/C=C/C(=O)O[C@@H]2[C@@H](O)[C@H](C)O[C@@H](O[C@H]3[C@@H]4C=CO[C@@H](O[C@H]5O[C@@H](CO)[C@H](O)[C@@H](O)[C@@H]5O)[C@@H]4[C@@]4(CO)O[C@@H]34)[C@@H]2OC(C)=O)cc1	-0.16	-4	-2	-9
COC(=O)c1ccc([C@@H]2C=C(C(=O)N3CCN(Cc4ccc5c(c4)OCO5)CC3)O[C@H](OCc3ccc(CO)cc3)C2)cc1	0.66	100*	nt	nt
C[C@@H]1CN([C@H](C)CO)C(=O)Cc2cc(NC(=O)Cc3ccccc3)ccc2O[C@H]1CN(C)CC1CCCCC1	0.049	79*	0	nt
Cc1cc(C(=O)Nc2cccc3c2O[C@H](CN(C)Cc2ccc(Oc4ccccc4)cc2)[C@@H](C)CN([C@H](C)CO)C3=O)n(C)n1	0.057	172*	54	-1
C[C@@H]1CCCCO[C@H](CN(C)S(=O)(=O)c2ccccc2)[C@@H](C)CN([C@H](C)CO)C(=O)c2cc(NC(=O)c3ccncc3)ccc2O1	0.0017	1	-8	nt
Cc1ccc(S(=O)(=O)/C=C/C#N)cc1	0.15	143*	89*	nt
c1ccc(-c2nnc(N3CCc4ccccc43)nc2-c2ccccc2)cc1	-0.36	103*	5	16
C[C@@H]1O[C@@H](O[C@H]2[C@@H]3C=CO[C@@H](O[C@@H]4O[C@H](CO)[C@@H](O)[C@H](O)[C@H]4O)[C@@H]3[C@@]3(CO)O[C@@H]23)[C@H](O)[C@H](OC(=O)/C=C/c2ccc(O)cc2)[C@H]1O	0.37	88*	nt	nt
CCOC(=O)CSc1nc(Nc2ccc(OC)cc2)c2cnc(N(CC)CC)nc2n1	0.2	?	8	-2
COc1cccc(CN(C(=S)NCc2ccccc2)c2ccc(F)c(Cl)c2)c1O	nt	-8	nt	0
CC(C)NC(=O)N(C)C[C@@H]1Oc2c(NC(=O)c3ccncc3)cccc2C(=O)N([C@@H](C)CO)C[C@H]1C	-0.077	101*	-6	4
C[C@@H]1CN([C@H](C)CO)C(=O)Cc2cc(NS(=O)(=O)c3ccc(Cl)cc3)ccc2O[C@H]1CN(C)C(=O)Nc1ccc(F)cc1	0.14	-3	-3	nt
C[C@H]1CN([C@@H](C)CO)C(=O)c2cccc(NS(C)(=O)=O)c2O[C@@H]1CN(C)Cc1ccc(-c2ccccc2)cc1	0.18	98*	1	1
O=C(CCC1CCCCC1)Nc1ccc(S(=O)(=O)Nc2ncccn2)cc1	nt	5	nt	-1
Cc1ccc(-c2cc(C(F)F)n3ncc(C(=O)NCc4ccco4)c3n2)cc1	nt	111*	-28	nt
COc1ccc(/C=C2\Oc3ccccc3N(CC(=O)NC(C)c3ccccc3)C2=O)cc1 (stereo not drawn)	nt	nt	nt	13
CCCC(NS(=O)(=O)c1ccc(C)cc1)C(=O)O (stereo not drawn)	nt	nt	-12	nt
COc1ccc(-c2oc3cc(OC)c(OC)c(O)c3c(=O)c2OC)cc1OC	-0.31	82*	-33	4
C=C1CC[C@@H](O)[C@]2(C)C[C@H]3OC(=O)C(=C)[C@H]3CC12 (stereo partly drawn)	-0.48	60	38	-6
SMILES	YB-1 expression	ROS inducer	MITF inh	BJeLR viab HTS
COc1cccc(-n2c(=O)c3c(C)c(C)sc3n(CC(=O)NCCC3=CCCCC3)c2=O)c1	nt	nt	nt	-3
COc1ccc(S(=O)(=O)Nc2ccc3c(c2)CC(=O)N([C@H](C)CO)C[C@@H](C)[C@@H](CN(C)S(=O)(=O)c2c(C)noc2C)O3)cc1	-0.12	89*	-16	nt
O=S(=O)(NC1CCN(Cc2c(F)cccc2Cl)CC1)c1cccc2nonc12	nt	nt	nt	4
CC(C)(C)c1ccc(NC(=O)c2ccc(N3C(=O)CSCC3=O)cc2)cc1	nt	150*	nt	8
Cc1nn(-c2ccccc2)c2[nH]c(=O)c(C#N)c(-c3cccs3)c12	nt	-5	nt	-2
C=CCNC(=O)[C@@H]1[C@H]2C(=O)O[C@H](c3ccccc3)[C@H](c3ccccc3)N2[C@H](c2ccc(OCCO)cc2)[C@@]12C(=O)N(C(=O)OCCOC)c1ccc(C#CCC(C(=O)OC)C(=O)OC)cc12	0.032	132*	nt	nt
CSc1nncc(-c2ccc(Cl)cc2)n1	nt	-15	nt	-5
CC(C(=O)O)c1ccc(C(=O)c2cccs2)cc1 (stereo not drawn)	6.9*	-19	3	-6
C[C@H]1CN([C@@H](C)CO)C(=O)c2cc(N(C)C)ccc2O[C@@H]1CN(C)Cc1ccc(-c2ccccc2)cc1	0.2	206*	1	-2
C[C@H](CO)N1C[C@H](C)[C@H](CN(C)CC2CC2)Oc2ccc(NC(=O)C3CC3)cc2C1=O	0.15	2	6	0
Cc1cc(Sc2nnc(/N=C/N(C)C)s2)c2ccccc2n1	nt	192*	nt	54*
CC(C)NC(=O)Nc1ccc2c(c1)CC(=O)N([C@H](C)CO)C[C@@H](C)[C@@H](CN(C)Cc1ccc(Oc3ccccc3)cc1)O2	-0.16	129*	20	nt
C[C@@H]1CCCCO[C@H](CN(C)Cc2ccc(C(F)(F)F)cc2)[C@@H](C)CN([C@H](C)CO)C(=O)c2cc(NC(=O)Nc3ccccc3)ccc2O1	0.084	137*	19	nt
C[C@H]1CN([C@@H](C)CO)C(=O)c2cccc(NC(=O)c3ccc(-c4nccs4)cc3)c2O[C@@H]1CN(C)Cc1ccc(C(=O)Nc2ccccc2N)cc1	-0.023	159*	40	nt
C=C1C(=O)O[C@H]2C1[C@H](OC(=O)/C(C)=C/CO)C/C(C)=C\CC[C@@]1(C)OC21 (stereo partly drawn)	0.13	72	-9	-7
Cc1ccc(NC(=O)CSc2nnc(-c3cccnc3)n2-c2ccc(Br)cc2)cc1F	nt	77*	-19	nt
CCN(CC)c1ncc2c(NCc3ccccc3)nc(SCc3ccccc3)nc2n1	0.41	129*	7	0
C[C@@H]1CN([C@@H](C)CO)C(=O)c2cc(NC(=O)Nc3ccc4c(c3)OCO4)ccc2O[C@H]1CN(C)Cc1ccc(C(F)(F)F)cc1	0.072	6	15	4
CCOC(=O)CSc1nc(Nc2ccccc2)c2cnc(N3CCOCC3)nc2n1	0.02	150*	4	1
C[C@@H]1CCCCO[C@@H](CN(C)S(=O)(=O)c2cn(C)cn2)[C@@H](C)CN([C@H](C)CO)C(=O)c2cc(NC(=O)C3CCCCC3)ccc2O1	-0.68	126*	-6	nt
Cc1cc(C)c(NC(=O)CSc2nc(-c3ccccc3)c(-c3ccccc3)[nH]2)c(C)c1	nt	-5	92*	nt
CC(C)C[C@@H](/C=C/S(C)(=O)=O)NC(=O)[C@H](CC(C)C)NC(=O)[C@H](CC(C)C)NC(=O)OCc1ccccc1	-0.44	5	75	116*
